According to PubChem BioAssay AID1159580 (chemical genetic matrix, 2015):
Hit rate of the full screen: of about 5,500 compounds, about 2,000 (36%) were called active. About 18% were inconclusive and are not listed. No stated cut-off is given here; in the data, active means normalized growth mostly below about 0.91 (no sharp cut-off); inconclusive means no clear call, values can overlap the other calls; inactive means mostly above about 0.92. Some of the results follow.

Assay: chemical genetic growth profiling, strain panel (AID 1159580);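 further: tested at 20 µM; growth read once vehicle control cultures reached saturation at 30 °C; 1 = growth at the plate median or of vehicle wells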
Conditions: S. cerevisiae deletion strains, growth OD
[1] = locus YAL040C, strain CLN3, stronger effect = lower value
[2] = locus YCL061C, strain MRC1 (second series), stronger effect = lower value
[3] = locus YDR363W, strain ESC2, stronger effect = lower value
[4] = locus YER002W, strain NOP16, stronger effect = lower value
[5] = locus YGR078C, strain PAC10, stronger effect = lower value
[6] = locus YGR229C, strain SMI1, stronger effect = lower value
[7] = locus YMR307W, strain GAS1, stronger effect = lower value
[8] = locus YNL153C, strain GIM3, stronger effect = lower value
[9] = locus YNL175C, strain NOP13, stronger effect = lower value
[10] = locus YNL197C, strain WHI3, stronger effect = lower value
[11] = locus YNL224C, strain SQS1, stronger effect = lower value
[12] = locus YOR083W, strain WHI5 (second series), stronger effect = lower value
[13] = locus YMR263W, strain SAP30, stronger effect = lower value
[14] = locus YNL128W, strain TEP1, stronger effect = lower value
[15] = locus YNL322C, strain KRE1, stronger effect = lower value
[16] = locus YPL241C, strain CIN2, stronger effect = lower value
[17] = locus YJR075W, strain HOC1, stronger effect = lower value

Measured: normalized growth

NC(=O)C1=CN(C2OC(COP(=O)(O)OP(=O)(O)OC[C@H]3O[C@@H](n4cnc5c(N)ncnc54)C(OP(=O)(O)O)[C@H]3O)C(O)C2O)C=CC1 (stereo not given in full)
inactive: [1] 0.989 | [2] 0.997 | [3] 0.976 | [4] 0.977 | [5] 0.979 | [6] 1 | [7] 1 | [8] 1.02 | [9] 0.98 | [10] 0.986 | [11] 1 | [12] 0.991

CCCN1CCC[C@H](c2cccc(O)c2)C1
inactive: [1] 1 | [2] 0.999 | [3] 1.03 | [4] 0.988 | [5] 1.01 | [6] 1 | [13] 0.993 | [7] 0.992 | [14] 1.01 | [8] 1.18 | [9] 0.995 | [10] 1.01 | [11] 1 | [15] 1 | [12] 1 | locus YPL055C, strain LGE1, stronger effect = lower value 0.994 | [16] 1.01

CCCN1CCC[C@@H](c2cccc(O)c2)C1
inactive: [1] 0.98 | [2] 1 | [3] 1.03 | [4] 0.983 | [5] 0.984 | [6] 0.999 | [17] 1 | [13] 1 | [7] 0.996 | [14] 0.999 | [9] 1.01 | [11] 0.993 | [12] 1.01 | [16] 0.999
active: [10] 0.446

CCCN1CCC[C@@H](c2cccc(C#N)c2)C1
inactive: locus YAL013W, strain DEP1, stronger effect = lower value 1.01 | [1] 0.986 | [2] 1.01 | locus YDR150W, strain NUM1, stronger effect = lower value 0.994 | [3] 1.04 | [4] 0.989 | [6] 1.04 | [17] 1 | [13] 1.01 | [9] 0.993 | [10] 1.04 | [11] 1.01 | [15] 1 | [12] 0.978

NCCc1c[nH]c2ccc(C(N)=O)cc12
inactive: [1] 1.1 | [2] 1 | [3] 1.01 | [4] 1.01 | [5] 1.02 | [7] 1 | [8] 1.01 | [9] 1.01 | [10] 1.02 | [11] 0.997 | [12] 1.02 | [16] 1
